Measured values as given in the supplement of paper PMC13380429.

System: Vero E6 infected with SARS-CoV-2
Test: inhibition of SARS-CoV-2 cytopathic effect; higher = more antiviral protection, active = above 15
Conditions: 48 h

Measured: inhibition of SARS-CoV-2 cytopathic effect

O=S(=O)(O)c1ccc(O)cc1 [4-phenolsulfonic-acid]
inactive: 1 nM -2.47% | 8.33 nM 0.25% | 100 nM 0.79% | 833.33 nM -2.18% | 10000 nM -0.48%

CCCC(=O)Nc1ccc(OCC(O)CNC(C)C)c(C(C)=O)c1 (stereo not given) [acebutolol]
inactive: 1 nM 4.4% | 8.33 nM 2.88% | 100 nM 3.43% | 833.33 nM -2.09% | 10000 nM 3.92%

C[C@H]1C[C@@H]2[C@H]([C@@H](O)C[C@@]3(C)[C@H]2CC[C@]3(O)C(=O)CO)[C@@]2(C)C=CC(=O)C=C12 [methylprednisolone]
inactive: 1 nM 0.61% | 8.33 nM 3.49% | 100 nM -1.8% | 833.33 nM 0.94% | 10000 nM 0.36%

NC[C@H](O)c1ccc(O)c(O)c1 [norepinephrine]
inactive: 1 nM 1.39% | 8.33 nM -0.56% | 100 nM -2.09% | 833.33 nM 0.33% | 10000 nM -1.61%

CCn1cnc2c(Nc3cccc(Cl)c3)nc(N[C@@H]3CCCC[C@@H]3N)nc21
inactive: 1 nM -1.22% | 8.33 nM 0.37% | 100 nM 2.67% | 833.33 nM 3.13% | 10000 nM -29.1%

O=C(c1ccc(/C=C/c2n[nH]c3ccccc23)cc1)N1CCNCC1
inactive: 1 nM 0.11% | 8.33 nM 1.26% | 100 nM 0.85% | 833.33 nM 0.22% | 10000 nM -1.99%

O=[N+]([O-])c1cncn1CCN1CCOCC1 [nimorazole]
inactive: 1 nM -1.41% | 8.33 nM -0.32% | 100 nM 0.99% | 833.33 nM 0.22% | 10000 nM -0.02%
